# Test results published in publication PMC7862700, “An all-to-all approach to the identification of sequence-specific readers for epigenetic DNA modifications on cytosine”.
# Experiments:
# Assay in all cases: DAPPL (digital affinity profiling via proximity ligation, sequencing); 10 mM Tris-HCl pH 7.5, 50 mM NaCl, 1 mM DTT, 4% glycerol, room temperature, 30 min; GST-TFs on glutathione beads, 16-mer random dsDNA library, 0.1% formaldehyde crosslink after washing; high values mean tight binding
# FLI1 = biological target: T1, FLI1 (Homo sapiens, UniProt Q01543 1-452); settings: protein: recombinant; tags: N-terminal GST; dsDNA, one strand shown
# T1 sequence: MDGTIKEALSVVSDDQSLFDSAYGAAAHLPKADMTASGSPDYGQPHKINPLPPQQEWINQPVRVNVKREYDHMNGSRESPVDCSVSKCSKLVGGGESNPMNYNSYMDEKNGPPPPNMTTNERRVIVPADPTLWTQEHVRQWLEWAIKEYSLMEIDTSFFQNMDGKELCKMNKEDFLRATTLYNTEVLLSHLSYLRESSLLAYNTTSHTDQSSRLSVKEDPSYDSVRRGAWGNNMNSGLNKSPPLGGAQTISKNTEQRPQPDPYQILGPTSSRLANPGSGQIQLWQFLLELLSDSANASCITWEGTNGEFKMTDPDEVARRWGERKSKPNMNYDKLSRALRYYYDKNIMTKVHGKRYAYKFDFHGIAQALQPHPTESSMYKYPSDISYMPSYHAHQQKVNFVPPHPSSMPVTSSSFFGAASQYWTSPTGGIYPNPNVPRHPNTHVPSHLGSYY
# Summary of the method: (§1)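 In yeast, human transcription factors were expressed with a GST fusion, then pulled down on glutathione beads and given DNA barcodes. Pooled with a tag-only sample, they were exposed to 200 nmole of a 16-mer random double-stranded DNA library (Tris/NaCl/DTT/glycerol buffer, room temperature, 30 min), washed, crosslinked with 0.1% formaldehyde, proximity-ligated using BsaI/T4 ligase for 1 h at 37 °C, PCR-amplified and read on an Illumina NextSeq500. Each hexamer's frequency of reads for a factor, divided by the matching frequency for the tag-only sample, gives the binding signal.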
# ELK1 = biological target: T2, ELK1 (Homo sapiens, UniProt P19419 1-428); settings: protein: recombinant; tags: N-terminal GST; dsDNA, one strand shown
# T2 sequence: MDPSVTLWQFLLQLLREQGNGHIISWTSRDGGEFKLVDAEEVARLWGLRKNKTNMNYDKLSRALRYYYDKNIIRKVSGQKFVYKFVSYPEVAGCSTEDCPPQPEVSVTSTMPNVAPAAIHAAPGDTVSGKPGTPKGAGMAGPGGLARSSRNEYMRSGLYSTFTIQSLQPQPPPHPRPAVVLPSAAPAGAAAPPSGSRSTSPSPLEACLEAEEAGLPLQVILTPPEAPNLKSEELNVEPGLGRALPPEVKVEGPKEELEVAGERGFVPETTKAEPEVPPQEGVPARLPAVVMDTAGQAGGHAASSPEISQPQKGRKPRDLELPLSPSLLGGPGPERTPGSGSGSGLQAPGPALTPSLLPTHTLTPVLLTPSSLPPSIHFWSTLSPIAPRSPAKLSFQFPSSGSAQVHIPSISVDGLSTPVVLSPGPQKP
# Summary of the method: as §1
# GABPA = biological target: T3, GABPA (Homo sapiens, UniProt Q06546 1-454); settings: protein: recombinant; tags: N-terminal GST; dsDNA, one strand shown
# T3 sequence: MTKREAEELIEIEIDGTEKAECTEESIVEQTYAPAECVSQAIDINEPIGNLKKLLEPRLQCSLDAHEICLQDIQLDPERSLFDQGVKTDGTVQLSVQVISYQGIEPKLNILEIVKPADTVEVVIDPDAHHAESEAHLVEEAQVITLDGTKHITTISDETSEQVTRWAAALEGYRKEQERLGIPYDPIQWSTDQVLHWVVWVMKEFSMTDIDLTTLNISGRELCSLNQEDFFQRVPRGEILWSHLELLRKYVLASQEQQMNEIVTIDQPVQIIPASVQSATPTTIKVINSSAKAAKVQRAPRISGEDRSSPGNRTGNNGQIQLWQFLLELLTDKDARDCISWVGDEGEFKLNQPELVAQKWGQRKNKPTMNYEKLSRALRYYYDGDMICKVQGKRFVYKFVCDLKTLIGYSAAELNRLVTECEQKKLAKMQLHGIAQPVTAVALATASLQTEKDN
# Summary of the method: as §1
# ERG = biological target: T4, ERG (Homo sapiens, UniProt P11308 1-479); settings: protein: recombinant; tags: N-terminal GST; dsDNA, one strand shown
# T4 sequence: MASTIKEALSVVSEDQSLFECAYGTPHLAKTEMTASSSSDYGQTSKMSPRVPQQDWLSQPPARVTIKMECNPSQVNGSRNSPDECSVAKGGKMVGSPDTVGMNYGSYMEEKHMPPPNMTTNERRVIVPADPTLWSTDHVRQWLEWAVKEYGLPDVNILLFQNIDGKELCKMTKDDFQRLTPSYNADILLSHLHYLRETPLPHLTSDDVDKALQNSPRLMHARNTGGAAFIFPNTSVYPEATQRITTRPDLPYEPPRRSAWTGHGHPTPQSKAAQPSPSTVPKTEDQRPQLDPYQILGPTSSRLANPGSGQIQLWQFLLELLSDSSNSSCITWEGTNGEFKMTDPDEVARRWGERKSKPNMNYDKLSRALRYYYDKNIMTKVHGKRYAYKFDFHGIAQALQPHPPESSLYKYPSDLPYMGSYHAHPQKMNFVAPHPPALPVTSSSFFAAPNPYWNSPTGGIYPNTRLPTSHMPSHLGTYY
# Summary of the method: as §1
# ELF1 = ELF1 (Homo sapiens, UniProt P32519 1-619); settings: protein: recombinant; tags: N-terminal GST; dsDNA, one strand shown
# Sequence of ELF1 (P32519 whole entry): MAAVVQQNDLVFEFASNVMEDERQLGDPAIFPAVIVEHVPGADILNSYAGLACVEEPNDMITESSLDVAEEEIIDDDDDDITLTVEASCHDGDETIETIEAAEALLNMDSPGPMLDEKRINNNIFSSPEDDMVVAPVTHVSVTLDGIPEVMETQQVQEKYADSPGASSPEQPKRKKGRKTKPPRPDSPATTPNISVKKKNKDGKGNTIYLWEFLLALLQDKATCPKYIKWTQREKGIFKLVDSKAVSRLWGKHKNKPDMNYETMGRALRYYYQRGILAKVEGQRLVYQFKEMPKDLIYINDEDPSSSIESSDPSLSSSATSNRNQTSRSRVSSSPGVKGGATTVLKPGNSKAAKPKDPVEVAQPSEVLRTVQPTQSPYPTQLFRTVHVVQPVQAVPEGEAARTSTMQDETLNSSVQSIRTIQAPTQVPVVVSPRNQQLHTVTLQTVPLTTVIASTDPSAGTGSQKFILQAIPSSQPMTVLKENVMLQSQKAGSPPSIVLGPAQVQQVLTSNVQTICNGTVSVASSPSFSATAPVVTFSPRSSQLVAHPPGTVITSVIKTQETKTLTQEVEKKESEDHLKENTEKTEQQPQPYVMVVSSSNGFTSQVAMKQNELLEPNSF
# Summary of the method: as §1
# EHF = biological target: T5, EHF (Homo sapiens, UniProt Q9NZC4 1-300); settings: protein: recombinant; tags: N-terminal GST; dsDNA, one strand shown
# T5 sequence: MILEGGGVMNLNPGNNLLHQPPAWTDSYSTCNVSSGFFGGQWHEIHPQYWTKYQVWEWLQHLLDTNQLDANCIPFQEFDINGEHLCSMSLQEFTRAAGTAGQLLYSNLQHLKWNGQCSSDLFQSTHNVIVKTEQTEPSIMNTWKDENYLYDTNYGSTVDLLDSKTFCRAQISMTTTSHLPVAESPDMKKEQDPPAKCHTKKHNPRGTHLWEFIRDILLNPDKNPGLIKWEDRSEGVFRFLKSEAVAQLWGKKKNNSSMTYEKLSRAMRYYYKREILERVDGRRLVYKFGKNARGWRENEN
# Summary of the method: as §1
# SPI1 = SPI1 (Homo sapiens, UniProt P17947 1-270); settings: protein: recombinant; tags: N-terminal GST; dsDNA, one strand shown
# Summary of the method: as §1
# SPIB = SPIB (Homo sapiens, UniProt Q01892 1-262); settings: protein: recombinant; tags: N-terminal GST; dsDNA, one strand shown
# Sequence of SPIB (Q01892 whole entry): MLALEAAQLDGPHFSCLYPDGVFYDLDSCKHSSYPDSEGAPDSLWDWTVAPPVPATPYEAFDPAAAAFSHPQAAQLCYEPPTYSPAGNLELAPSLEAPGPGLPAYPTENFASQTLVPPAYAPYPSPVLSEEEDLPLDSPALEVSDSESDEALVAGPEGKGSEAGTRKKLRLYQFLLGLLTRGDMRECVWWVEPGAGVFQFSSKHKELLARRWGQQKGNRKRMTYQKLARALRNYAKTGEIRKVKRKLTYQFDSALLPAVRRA
# Summary of the method: as §1
# ELK3 = biological target: T6, ELK3 (Homo sapiens, UniProt P41970 1-407); settings: protein: recombinant; tags: N-terminal GST; dsDNA, one strand shown
# T6 sequence: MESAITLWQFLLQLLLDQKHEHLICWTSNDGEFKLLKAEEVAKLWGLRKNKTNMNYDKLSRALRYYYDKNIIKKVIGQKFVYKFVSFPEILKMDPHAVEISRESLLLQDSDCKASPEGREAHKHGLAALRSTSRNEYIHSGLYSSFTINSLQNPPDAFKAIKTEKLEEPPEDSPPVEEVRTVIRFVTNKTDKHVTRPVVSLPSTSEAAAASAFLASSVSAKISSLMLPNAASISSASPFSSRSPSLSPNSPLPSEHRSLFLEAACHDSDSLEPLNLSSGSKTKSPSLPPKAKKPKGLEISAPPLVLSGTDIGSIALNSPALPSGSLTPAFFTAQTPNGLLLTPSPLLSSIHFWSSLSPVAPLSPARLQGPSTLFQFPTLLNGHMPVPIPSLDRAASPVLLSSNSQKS
# Summary of the method: as §1
# FEV = biological target: T7, FEV (Homo sapiens, UniProt Q99581 1-238); settings: protein: recombinant; tags: N-terminal GST; dsDNA, one strand shown
# T7 sequence: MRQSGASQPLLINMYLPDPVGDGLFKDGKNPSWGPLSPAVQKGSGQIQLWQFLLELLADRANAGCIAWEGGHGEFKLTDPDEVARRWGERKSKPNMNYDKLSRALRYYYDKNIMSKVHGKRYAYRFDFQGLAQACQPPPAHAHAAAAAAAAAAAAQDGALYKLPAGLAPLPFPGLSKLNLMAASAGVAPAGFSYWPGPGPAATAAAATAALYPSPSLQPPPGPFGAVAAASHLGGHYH
# Summary of the method: as §1
# ETV5 = ETV5 (Homo sapiens, UniProt P41161 1-510); settings: protein: recombinant; tags: N-terminal GST; dsDNA, one strand shown
# Sequence of ETV5 (P41161 whole entry): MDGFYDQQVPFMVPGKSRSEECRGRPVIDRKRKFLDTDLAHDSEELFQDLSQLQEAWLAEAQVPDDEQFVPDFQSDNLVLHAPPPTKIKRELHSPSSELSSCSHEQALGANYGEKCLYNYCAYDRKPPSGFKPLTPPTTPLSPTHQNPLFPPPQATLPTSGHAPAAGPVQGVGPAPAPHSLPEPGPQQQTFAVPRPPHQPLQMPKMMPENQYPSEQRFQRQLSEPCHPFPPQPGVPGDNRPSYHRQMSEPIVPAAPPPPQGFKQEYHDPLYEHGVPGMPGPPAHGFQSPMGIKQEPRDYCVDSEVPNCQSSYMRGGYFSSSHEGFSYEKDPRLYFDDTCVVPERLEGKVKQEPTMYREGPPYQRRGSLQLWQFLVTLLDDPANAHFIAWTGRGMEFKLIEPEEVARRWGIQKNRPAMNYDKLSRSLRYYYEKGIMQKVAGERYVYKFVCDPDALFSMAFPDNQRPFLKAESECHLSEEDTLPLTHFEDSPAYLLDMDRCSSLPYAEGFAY
# Summary of the method: as §1
# HSF1 = HSF1 (Homo sapiens, UniProt Q00613 1-529); settings: protein: recombinant; tags: N-terminal GST; chain copies: 3; dsDNA, one strand shown
# Sequence of HSF1 (Q00613 whole entry): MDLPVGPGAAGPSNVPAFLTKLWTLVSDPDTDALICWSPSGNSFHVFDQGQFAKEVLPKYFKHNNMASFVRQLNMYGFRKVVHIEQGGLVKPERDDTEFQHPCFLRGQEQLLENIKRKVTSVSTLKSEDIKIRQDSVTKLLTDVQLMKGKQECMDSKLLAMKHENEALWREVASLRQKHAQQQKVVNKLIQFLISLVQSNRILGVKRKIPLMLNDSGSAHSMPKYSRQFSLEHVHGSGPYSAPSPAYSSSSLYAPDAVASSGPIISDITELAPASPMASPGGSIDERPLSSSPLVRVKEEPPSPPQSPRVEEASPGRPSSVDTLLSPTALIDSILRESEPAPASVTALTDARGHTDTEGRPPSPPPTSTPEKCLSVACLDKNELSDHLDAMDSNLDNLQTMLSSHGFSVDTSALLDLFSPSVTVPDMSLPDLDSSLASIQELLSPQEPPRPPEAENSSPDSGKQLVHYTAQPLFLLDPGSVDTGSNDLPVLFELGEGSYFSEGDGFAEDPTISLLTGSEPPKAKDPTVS
# Summary of the method: as §1
# SPIC = biological target: T8, SPIC (Homo sapiens, UniProt Q8N5J4 1-248); settings: protein: recombinant; tags: N-terminal GST; dsDNA, one strand shown
# T8 sequence: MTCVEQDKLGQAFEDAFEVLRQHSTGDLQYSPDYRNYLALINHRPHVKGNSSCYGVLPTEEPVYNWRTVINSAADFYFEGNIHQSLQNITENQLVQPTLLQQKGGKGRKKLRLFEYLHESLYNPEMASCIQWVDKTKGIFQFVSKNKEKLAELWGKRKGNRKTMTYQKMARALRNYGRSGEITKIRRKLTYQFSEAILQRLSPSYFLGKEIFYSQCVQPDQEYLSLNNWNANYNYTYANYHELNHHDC
# Summary of the method: as §1
# ELF4 = ELF4 (Homo sapiens, UniProt Q99607 1-663); settings: protein: recombinant; tags: N-terminal GST; dsDNA, one strand shown
# Sequence of ELF4 (Q99607 whole entry): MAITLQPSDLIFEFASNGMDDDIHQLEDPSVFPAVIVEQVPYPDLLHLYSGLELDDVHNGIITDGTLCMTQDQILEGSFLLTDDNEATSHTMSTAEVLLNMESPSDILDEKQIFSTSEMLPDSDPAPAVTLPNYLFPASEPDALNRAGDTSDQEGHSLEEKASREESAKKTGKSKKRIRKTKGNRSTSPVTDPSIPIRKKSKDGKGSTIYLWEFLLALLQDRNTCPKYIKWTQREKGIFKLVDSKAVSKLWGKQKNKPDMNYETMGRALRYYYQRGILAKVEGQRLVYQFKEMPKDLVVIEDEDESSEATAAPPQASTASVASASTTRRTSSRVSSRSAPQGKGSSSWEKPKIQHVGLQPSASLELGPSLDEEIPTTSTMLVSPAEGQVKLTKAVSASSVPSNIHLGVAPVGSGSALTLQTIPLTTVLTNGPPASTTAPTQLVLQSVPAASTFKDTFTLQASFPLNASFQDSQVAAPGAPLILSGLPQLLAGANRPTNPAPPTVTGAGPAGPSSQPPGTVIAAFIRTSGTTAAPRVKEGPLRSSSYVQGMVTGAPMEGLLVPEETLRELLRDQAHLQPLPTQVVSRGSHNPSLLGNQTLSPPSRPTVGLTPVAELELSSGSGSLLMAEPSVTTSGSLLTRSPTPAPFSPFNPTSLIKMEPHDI
# Summary of the method: as §1
# ELK4 = biological target: T9, ELK4 (Homo sapiens, UniProt P28324-2 1-405); settings: protein: recombinant; tags: N-terminal GST; dsDNA, one strand shown
# T9 sequence: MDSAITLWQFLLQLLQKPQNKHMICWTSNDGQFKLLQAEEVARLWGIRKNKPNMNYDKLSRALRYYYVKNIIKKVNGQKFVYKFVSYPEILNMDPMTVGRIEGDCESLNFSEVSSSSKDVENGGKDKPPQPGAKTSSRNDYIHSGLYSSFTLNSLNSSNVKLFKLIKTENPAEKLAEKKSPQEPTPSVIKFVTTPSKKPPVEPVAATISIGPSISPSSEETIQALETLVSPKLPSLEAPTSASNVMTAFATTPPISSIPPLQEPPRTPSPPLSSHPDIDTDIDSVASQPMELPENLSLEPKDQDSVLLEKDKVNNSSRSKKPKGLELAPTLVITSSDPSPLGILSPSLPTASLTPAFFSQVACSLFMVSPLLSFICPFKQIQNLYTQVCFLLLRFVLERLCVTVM
# Summary of the method: as §1
# ETV2 = biological target: T10, ETV2 (Homo sapiens, UniProt O00321 1-342); settings: protein: recombinant; tags: N-terminal GST; dsDNA, one strand shown
# T10 sequence: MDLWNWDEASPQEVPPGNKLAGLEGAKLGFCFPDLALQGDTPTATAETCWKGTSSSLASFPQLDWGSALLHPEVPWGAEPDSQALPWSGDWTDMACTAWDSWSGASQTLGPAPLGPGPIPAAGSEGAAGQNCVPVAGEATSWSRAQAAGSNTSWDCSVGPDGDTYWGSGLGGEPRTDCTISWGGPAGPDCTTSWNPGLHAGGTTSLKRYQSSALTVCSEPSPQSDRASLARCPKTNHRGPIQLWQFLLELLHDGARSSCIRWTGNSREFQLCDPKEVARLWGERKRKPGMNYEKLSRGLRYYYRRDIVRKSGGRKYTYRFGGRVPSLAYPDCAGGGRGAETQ
# Summary of the method: as §1
# ELF3 = biological target: T11, ELF3 (Homo sapiens, UniProt P78545 1-371); settings: protein: recombinant; tags: N-terminal GST; dsDNA, one strand shown
# T11 sequence: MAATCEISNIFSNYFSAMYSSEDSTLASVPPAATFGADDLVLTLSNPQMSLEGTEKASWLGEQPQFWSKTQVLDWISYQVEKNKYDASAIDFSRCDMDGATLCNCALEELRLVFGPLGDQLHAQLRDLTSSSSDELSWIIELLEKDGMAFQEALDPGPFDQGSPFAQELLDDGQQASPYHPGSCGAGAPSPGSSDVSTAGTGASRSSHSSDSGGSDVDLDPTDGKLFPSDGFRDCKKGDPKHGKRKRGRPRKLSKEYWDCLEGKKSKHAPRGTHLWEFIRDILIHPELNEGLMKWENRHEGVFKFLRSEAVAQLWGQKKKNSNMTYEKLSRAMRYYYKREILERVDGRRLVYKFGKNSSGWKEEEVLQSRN
# Summary of the method: as §1
# CRX = CRX (Homo sapiens, UniProt O43186 1-299); settings: protein: recombinant; tags: N-terminal GST; dsDNA, one strand shown
# Sequence of CRX (O43186 whole entry): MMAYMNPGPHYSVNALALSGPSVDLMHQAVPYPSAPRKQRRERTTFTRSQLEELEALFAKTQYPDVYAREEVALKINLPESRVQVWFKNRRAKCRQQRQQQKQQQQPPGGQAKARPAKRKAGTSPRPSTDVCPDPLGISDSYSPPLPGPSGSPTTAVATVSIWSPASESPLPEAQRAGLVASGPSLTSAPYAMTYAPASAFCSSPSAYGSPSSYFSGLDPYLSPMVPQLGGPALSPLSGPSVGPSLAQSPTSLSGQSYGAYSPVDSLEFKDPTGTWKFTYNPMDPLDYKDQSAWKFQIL
# Summary of the method: as §1
# ETV1 = ETV1 (Homo sapiens, UniProt P50549 1-477); settings: protein: recombinant; tags: N-terminal GST; dsDNA, one strand shown
# Sequence of ETV1 (P50549 whole entry): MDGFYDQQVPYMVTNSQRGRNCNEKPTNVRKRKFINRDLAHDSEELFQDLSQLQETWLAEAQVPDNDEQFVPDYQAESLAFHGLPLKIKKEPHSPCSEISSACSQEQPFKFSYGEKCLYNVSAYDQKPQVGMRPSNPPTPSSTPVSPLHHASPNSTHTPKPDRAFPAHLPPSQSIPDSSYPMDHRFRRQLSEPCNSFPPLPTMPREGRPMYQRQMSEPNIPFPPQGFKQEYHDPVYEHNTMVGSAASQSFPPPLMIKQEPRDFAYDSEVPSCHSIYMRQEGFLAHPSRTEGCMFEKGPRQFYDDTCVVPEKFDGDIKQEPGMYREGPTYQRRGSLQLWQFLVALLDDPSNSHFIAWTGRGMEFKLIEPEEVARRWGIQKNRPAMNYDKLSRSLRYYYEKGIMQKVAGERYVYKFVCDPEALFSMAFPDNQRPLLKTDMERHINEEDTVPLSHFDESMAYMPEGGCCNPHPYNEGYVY
# Summary of the method: as §1
sequence,measurement,setting,value
TCCAAG,binding signal,FLI1,"1.16 fold enrichment (6-mer frequency, TF over GST control)"
same,binding signal,ELK1,"1.1 fold enrichment (6-mer frequency, TF over GST control)"
same,binding signal,GABPA,"1.16 fold enrichment (6-mer frequency, TF over GST control)"
same,binding signal,ERG,"1.02 fold enrichment (6-mer frequency, TF over GST control)"
same,binding signal,ELF1,"1.17 fold enrichment (6-mer frequency, TF over GST control)"
same,binding signal,EHF,"1.06 fold enrichment (6-mer frequency, TF over GST control)"
same,binding signal,SPI1,"1.03 fold enrichment (6-mer frequency, TF over GST control)"
same,binding signal,SPIB,"1.09 fold enrichment (6-mer frequency, TF over GST control)"
same,binding signal,ELK3,"1.08 fold enrichment (6-mer frequency, TF over GST control)"
same,binding signal,FEV,"1.03 fold enrichment (6-mer frequency, TF over GST control)"
same,binding signal,ETV5,"1.07 fold enrichment (6-mer frequency, TF over GST control)"
same,binding signal,HSF1,"1.23 fold enrichment (6-mer frequency, TF over GST control)"
same,binding signal,SPIC,"1.11 fold enrichment (6-mer frequency, TF over GST control)"
same,binding signal,ELF4,"1.07 fold enrichment (6-mer frequency, TF over GST control)"
same,binding signal,ELK4,"1.04 fold enrichment (6-mer frequency, TF over GST control)"
same,binding signal,ETV2,"1.19 fold enrichment (6-mer frequency, TF over GST control)"
same,binding signal,ELF3,"1.11 fold enrichment (6-mer frequency, TF over GST control)"
same,binding signal,CRX,"1.2 fold enrichment (6-mer frequency, TF over GST control)"
same,binding signal,ETV1,"1.13 fold enrichment (6-mer frequency, TF over GST control)"
